GAA inh: alpha-glucosidase (human) inhibition | P10253 | purified human GAA, 4-MU-alpha-glucoside fluorescence | Potency, µM (doses to about 76.9 µM), without a hit: at the top dose activity change, negative = inhibition, actives largely listed as inhibitors | actives 0.005% (n = 200,000) | AID 1466;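 further: potency means the concentration at half of the fitted maximal effect; plate controls were uninhibited enzyme wells for no effect and no-enzyme background for full effect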
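Enzyme (4 nM final) mixed with compound (up to 77 uM), then 4-MU-alpha-D-pyranoside (400 uM final) added; 20 min at room temperature, pH 5.0. Reaction stopped at pH 10, fluorescence read, AC50 derived by Hill fit.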
GAA glycogen: GAA glycogen-cleavage inhibition or activation | P10253 | recombinant GAA, glycogen substrate, Amplex Red glucose oxidase fluorescence | Potency, µM (titrated, usually from 76.4 µM), for the others: at the top dose activity change, negative = inhibition, actives largely listed as inhibitors | actives 0.38% (n = 300,000);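 further: potency means the concentration at half of the fitted maximal effect; 0% = full enzyme reaction and -100% = no-enzyme basal signal; the screen sought inhibitors and activators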
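Natural-substrate format: glycogen cleavage by 4 nM human enzyme, glucose read by Amplex Red coupling (Ex 573, Em 610 nm). Normalized to enzyme and no-enzyme controls.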
B2AR arrestin: recruits beta-arrestin to the human beta2-adrenergic receptor | P07550 | AID 492947 | beta-arrestin recruitment to beta2AR, cell-based reporter | Potency, µM (doses to about 46.1 µM), inactives show at the highest dose activation, actives largely listed as activators | actives 0.02% (n = 330,000);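 further: potency means the concentration at half of the fitted maximal effect; 0% = DMSO controls and full agonism = EC100 isoproterenol or metaproterenol; nearly all actives have a fitted effect of over 65% in size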
Target sequence (P07550 whole entry, looked up): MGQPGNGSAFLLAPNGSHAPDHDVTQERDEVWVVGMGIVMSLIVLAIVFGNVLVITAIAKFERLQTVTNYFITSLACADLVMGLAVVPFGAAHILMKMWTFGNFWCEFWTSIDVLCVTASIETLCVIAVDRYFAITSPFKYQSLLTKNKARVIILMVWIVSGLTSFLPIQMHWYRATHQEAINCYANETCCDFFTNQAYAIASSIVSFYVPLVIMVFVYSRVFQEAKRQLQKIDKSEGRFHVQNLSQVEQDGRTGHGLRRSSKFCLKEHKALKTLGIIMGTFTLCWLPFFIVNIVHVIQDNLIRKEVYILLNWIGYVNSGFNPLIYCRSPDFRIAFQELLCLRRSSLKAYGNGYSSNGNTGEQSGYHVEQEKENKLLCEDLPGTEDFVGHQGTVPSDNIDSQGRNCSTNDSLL
aGlu spleen mod: inhibitors or activators of human alpha-glucosidase in spleen homogenate. human spleen homogenate, 4-MU-alpha-glucoside fluorescence. Potency, µM (titrated, usually from 79.9 µM), inactives show top-dose activity change, negative = inhibition, most hits filed as inhibitors. actives 0.006% (n = 240,000);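 further: potency means the concentration at half of the fitted maximal effect; 0% = enzyme with vehicle and -100% = no enzyme basal signal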
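AC50 values come from Hill-equation fits of concentration-response data, normalized to no-enzyme and full-activity controls. Enzyme source: 1 ug human spleen homogenate; 1 mM fluorogenic 4-MU glucoside, pH 5.0 citrate buffer, 37 C, 40 min.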
Coupling enz: inhibits coupling enzyme system, counter-screen for aldolase hits; activity change, negative = inhibition, % at 58.2 µM, hits read low; coupling enzyme system counterscreen, AmpLite Red fluorescence; actives 0.67% (n = 290,000); in the data active means activity change below about -30%
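Counterscreen of the coupled detection system alone, without aldolase: glyceraldehyde-3-phosphate coupling enzymes plus AmpLite Red readout. Compounds at 57.5 uM final, 10 min RT preincubation, 20 min RT reaction, fluorescence 525/598 nm.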
Starred values were filed as active, the others as inactive; ? = inconclusive; . = no result given; [ ] = another dose, or the depositor's remark. The list is not random: actives were taken first. Their share in the collection is about 0.85%. Unless noted, the call rests on the fitted dose curve; in most records, active means well fitted curve in the direction sought with a large enough effect; inconclusive means small, poorly fitted or top-dose-only effect, or another doubt; inactive means no such curve, though single readings can be large; an effect the other way counts as inactive or inconclusive. Unless noted, on the % scale 0 is the no-effect control and ±100 the full control effect.

SMILES	GAA inh	GAA glycogen	B2AR arrestin	aGlu spleen mod	Coupling enz
CC(=O)Nc1ccc(C=NNc2ccc([N+](=O)[O-])cc2S(=O)(=O)Nc2ccccc2C(=O)O)cc1	.	.	-0.1%	.	.
CCOC(=O)OCC1OC(C#CC(C)(C)C)C=CC1OC(=O)OCC (configuration not stated)	.	.	.	-13.2%[17.4 µM]	-0.7
Cc1ccc2c3c(cccc13)-c1ccccc1C2=O	0.1%	-11.9%	-2.2%	1.5%	-4.7
Oc1ccc(NCc2ccccc2OCc2ccccc2)cc1	-9.2%	?	7.31µM*	-11.3%	-48.4*
COc1ccc(Br)cc1C1C2C=CCCC2(C)C(=O)N1Cc1ccccc1 (configuration not stated)	.	.	.	-4.3%	5.6
CN(C1=C(N2CCCCC2)C(=O)c2ccccc2C1=O)c1ccccc1	-5.3%	0.8%	-0.1%	-1.5%	-27.5
CCOC(=O)C1CCN(S(=O)(=O)c2ccc3c(c2)CC(=O)N3)CC1	.	14.1µM*	0.4%	.	-0.6
COc1ccc(-c2nc3cc(C)ccn3c2NCc2ccc3c(c2)OCO3)cc1	?	?	0.3%	-3.7%	-0.8
Cc1c(NC(=O)CN2CCN(c3ccc(O)cc3)CC2)c(=O)n(-c2ccccc2)n1C	2.1%	3.98µM*	0.4%	6.1%	-22.2
C[C@H]1COC2=C1C(=O)C(=O)c1c2ccc2c1CCCC2(C)C	.	-6.9%	0.4%	9.0%	-22.8
Nc1c(C(=O)Nc2ccccc2)nnn1Cc1ccc(F)cc1Cl	.	-3.0%[76.3 µM]	.	.	.
COc1ccc(NC(=O)NC(C)(C(F)(F)F)C(F)(F)F)cc1	5.0%	-12.1%	-0.2%	0.3%	-1.0
COc1ccc(N/C=C2\CCOC2=O)cc1	-6.8%	?	-1.1%	-0.7%	-1.5
COc1cccc(CN2CCN(C3CSCCSC3)CC2CCO)c1 (configuration not stated)	4.2%	-4.4%	0.1%	-2.5%	-32.3*
COc1cccc(Cn2c(=O)n(Cc3ccco3)c(=O)c3oc4ccccc4c32)c1	.	13.9%[76.3 µM]	.	.	.
COc1ccc(O[C@H]2C=C[C@@H](c3ccccc3)O[C@H]2CO/N=C(/C)CCC(=O)OC[C@@H]2O[C@H](C#Cc3ccccc3)C=C[C@@H]2Oc2ccc(C)cc2)cc1	.	.	.	3.7%[17.4 µM]	1.4
CCn1nnc(NC(=S)NC(=O)c2ccc(-c3cccc(Cl)c3)o2)n1	.	-11.2%	17.8µM*	4.5%	0.8
CCS(=O)(=O)Nc1c(C(=O)OC)[nH]c2ccccc12	-3.4%	4.47µM*	-0.4%	-1.0%	-2.4
COc1ccc(N2CCC(CNC(=O)Nc3ccc(OC)cc3OC)C2)cc1 (configuration not stated)	-0.2%	-19.1%	0.2%	3.0%	-30.6*
c1csc(CNc2ccc3c(c2)OCCO3)c1	-3.1%	?	-1.3%	-10.9%	-31.0*
CCOC(=O)C1=C(C)NC(SCC(N)=O)=C(C#N)C1c1cccs1 (configuration not stated)	-7.8%	2.3%	-0.8%	-4.6%	-2.4
COc1ccc(COC[C@H](C)[C@H](O[Si](C)(C)C)[C@@H](C)[C@H]2OC(=O)[C@H]2C)cc1	.	.	.	-4.9%	0.6
CCC(C)NC(=O)CSc1nc2ccc(N3CCOCC3)cc2c(=O)n1CCc1ccccc1 (configuration not stated)	-5.7%	2.4%	-0.2%	-4.7%	-22.1
CCCOc1ccc(N2C(=O)CC(N(O)c3ccccc3)C2=O)cc1 (configuration not stated)	9.2%	?	-1.0%	3.2%	-7.2
Cc1ccc(Nc2ccc(C(=O)O)cc2N)cc1	0.1%	28µM*	-0.2%	4.1%	9.8
SMILES	GAA inh	GAA glycogen	B2AR arrestin	aGlu spleen mod	Coupling enz
COCCNC(=O)CSc1nc2cc(OC)c(OC)cc2c(=O)n1Cc1ccc(OC)cc1	-4.5%	4.7%	-1.0%	-5.5%	0.0
C1=Cc2ccccc2Nc2ccccc21	.	15.7µM*	2.5%	-9.1%	-1.0
FC(F)(F)c1cnc(Sc2nc3nccc(-c4ccc(Cl)cc4)n3n2)c(Cl)c1	-6.4%	-3.6%	0.3%	-1.2%	-55.4*
CCOC(=O)C1=C(Cc2ccc(F)cc2)C(=O)c2ccccc2C1=O	-2.3%	-17.5%	-1.0%	-5.0%	-57.1*
Cc1nc2ccc(Cc3ccc4nc(C)[nH]c4c3)cc2[nH]1	2.8%	0.3%	-0.8%	-10.4%	2.4
Cc1cc(=O)n(CCO)c(O)c1C#N	-6.6%	-5.3%	-0.7%	-0.1%	-46.1*
Cc1cc(NS(=O)(=O)c2ccc(C(C)C)cc2)no1	.	.	-0.5%	.	2.8
O=S(=O)(c1ccc(Cl)nc1)N1CCc2ccccc21	.	13.4%	-0.3%	-0.2%	-5.3
Cc1ccc(NC2=C(NC(=O)c3ccccc3)C(=O)c3ccccc3C2=O)cc1Cl	1.5%	4.6%	-0.9%	-5.5%	-47.6*
OC[C@@H]1O[C@@H](O)[C@H](O)[C@H](O)[C@@H]1O	.	.	.	0.6%	1.3
C=CCN1CCN(C(c2ccc(OC)c(OC)c2)c2nnnn2C(C)(C)C)CC1 (configuration not stated)	-2.0%	-6.8%	0.5%	-0.8%	-72.3*
CCCCn1c(SCC(=O)Nc2ccc(OC)cc2)nc2ccc(N3CCOCC3)cc2c1=O	-5.2%	-3.2%	0.0%	-4.6%	-31.6*
COc1ccc(COC(=O)N/N=C2/C[C@@H](O)[C@@H](O)[C@@H]3[C@H]4C(=O)N(c5ccc(F)cc5F)C(=O)[C@@H]4CC[C@H]23)cc1	.	.	.	-4.6%[17.4 µM]	4.1
N#CC1=C2SCN(Cc3ccccc3)CN2C(=O)CC1c1ccc2c(c1)OCO2 (configuration not stated)	-10.6%	-26.1%	-0.3%	6.6%	-31.8*
Cc1cc(O)ccc1N/C=C1\CCCC1=O	1.0%	-3.9%	-0.3%	2.5%	-44.4*
Oc1cccc2c(NC(=S)Nc3ccc(OC(F)F)cc3)cccc12	-9.0%	-5.8%	3.5%	-5.3%	-48.4*
O=C(OCc1ccc(F)cc1)c1ccc2c(c1)-c1ccccc1C2=O	-2.0%	-3.9%	-0.3%	-9.1%	.
Cc1ccccc1-c1nc2c3ccccc3nc(=S)n2[nH]1	.	-18.0%	10µM*	.	0.3
COc1cc2[nH]c3c(Cl)ncnc3c2cc1OC	5.5%	-0.9%	-0.7%	4.3%	-42.8*
CCC1=C2CC[C@H]3C(=O)N(CC(=O)OC)C(=O)[C@H]3[C@H]2[C@@]2(C)C(=NCCc3c[nH]c4ccccc34)OC(=O)N2C1=O	.	.	.	-9.9%	2.8
Cc1ccc(-c2nnc(Nc3ccc(O)cc3)c3ccccc23)cc1S(=O)(=O)NC(C)(C)CO	.	8.91µM*	.	.	.
O=C(CN1C(=O)c2ccccc2S1(=O)=O)c1ccc(O)c(O)c1	.	14.1µM*	-0.4%	-0.1%	2.2
CCOC(=O)NNc1ccc2nonc2c1[N+](=O)[O-]	-23.3%	6.0%	0.1%	-8.3%	-44.1*
COc1ccc(Cl)cc1NC(=O)CCCS(=O)(=O)c1nc(-c2ccc(OC)c(OC)c2)cc(C(F)(F)F)n1	.	10.7%[76.3 µM]	.	.	.
Cc1n[nH]c(=S)n(NC(=O)CC(=O)Nn2c(=S)[nH]nc(C)c2=O)c1=O	-3.4%	?	-0.1%	0.6%	-43.4*

High-throughput results from PubChem BioAssay.
